Drawing on ChEMBL document CHEMBL1961873, “Compounds: GSK PKIS; Assays: Nanosyn kinase panel” (2012), this text covers inhibition for two compounds.

Test [1] concerns the target Protein kinase C gamma type (Homo sapiens) (UniProt P05129). As to conditions: at 1 µM.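 Note: each value is an averaged percent inhibition of the enzyme.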
The target of test [2] is T1, Protein kinase C iota type (Homo sapiens) (UniProt P41743).
T1 sequence (whole entry): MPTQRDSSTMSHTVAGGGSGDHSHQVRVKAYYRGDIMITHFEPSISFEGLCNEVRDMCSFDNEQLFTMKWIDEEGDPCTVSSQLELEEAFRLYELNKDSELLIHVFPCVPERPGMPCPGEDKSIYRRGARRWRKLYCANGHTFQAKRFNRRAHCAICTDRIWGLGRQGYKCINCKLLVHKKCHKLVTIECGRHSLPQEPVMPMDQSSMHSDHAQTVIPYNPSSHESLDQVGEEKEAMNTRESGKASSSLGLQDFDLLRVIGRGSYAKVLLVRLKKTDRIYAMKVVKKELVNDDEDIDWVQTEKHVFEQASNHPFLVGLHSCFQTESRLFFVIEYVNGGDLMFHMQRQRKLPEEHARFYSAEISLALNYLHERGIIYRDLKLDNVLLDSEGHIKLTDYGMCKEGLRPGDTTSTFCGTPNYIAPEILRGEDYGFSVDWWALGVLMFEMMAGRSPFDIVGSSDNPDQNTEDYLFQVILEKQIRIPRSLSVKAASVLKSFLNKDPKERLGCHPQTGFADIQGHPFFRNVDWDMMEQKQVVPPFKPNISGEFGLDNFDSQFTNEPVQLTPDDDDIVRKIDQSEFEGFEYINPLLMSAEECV
As to conditions: at 0.1 µM.

Test [3] deals with T1, Protein kinase C iota type (Homo sapiens). As to conditions: at 1 µM.
For test [4], the target named is Protein kinase C theta type (Homo sapiens) (UniProt Q04759). As to conditions: at 0.1 µM.
Chain of Protein kinase C theta type (Homo sapiens) (Q04759 whole entry, looked up): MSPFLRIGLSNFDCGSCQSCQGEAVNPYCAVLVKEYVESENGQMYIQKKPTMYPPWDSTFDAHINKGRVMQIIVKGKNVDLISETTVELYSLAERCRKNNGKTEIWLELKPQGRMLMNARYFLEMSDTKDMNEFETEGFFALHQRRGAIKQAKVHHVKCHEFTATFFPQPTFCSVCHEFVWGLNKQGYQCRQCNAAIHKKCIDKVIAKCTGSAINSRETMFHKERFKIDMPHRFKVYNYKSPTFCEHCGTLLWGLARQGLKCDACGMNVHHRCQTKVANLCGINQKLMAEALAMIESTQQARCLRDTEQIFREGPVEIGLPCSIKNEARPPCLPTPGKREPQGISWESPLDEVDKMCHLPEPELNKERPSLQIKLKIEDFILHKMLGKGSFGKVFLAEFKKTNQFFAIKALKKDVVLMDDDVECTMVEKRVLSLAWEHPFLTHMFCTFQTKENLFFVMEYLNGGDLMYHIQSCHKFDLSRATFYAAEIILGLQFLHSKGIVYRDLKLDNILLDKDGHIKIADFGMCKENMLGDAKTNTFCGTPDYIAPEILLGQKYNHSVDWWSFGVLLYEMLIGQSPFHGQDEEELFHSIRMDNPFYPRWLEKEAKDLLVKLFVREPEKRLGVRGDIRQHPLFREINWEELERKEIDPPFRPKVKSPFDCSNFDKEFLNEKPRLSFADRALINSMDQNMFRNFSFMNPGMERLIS
Test [5] has the same target. As to conditions: at 1 µM.
Test [6] deals with Protein kinase C beta type (Homo sapiens) (UniProt P05771). As to conditions: at 0.1 µM.
Chain of Protein kinase C beta type (Homo sapiens) (P05771 2-671 limits assumed): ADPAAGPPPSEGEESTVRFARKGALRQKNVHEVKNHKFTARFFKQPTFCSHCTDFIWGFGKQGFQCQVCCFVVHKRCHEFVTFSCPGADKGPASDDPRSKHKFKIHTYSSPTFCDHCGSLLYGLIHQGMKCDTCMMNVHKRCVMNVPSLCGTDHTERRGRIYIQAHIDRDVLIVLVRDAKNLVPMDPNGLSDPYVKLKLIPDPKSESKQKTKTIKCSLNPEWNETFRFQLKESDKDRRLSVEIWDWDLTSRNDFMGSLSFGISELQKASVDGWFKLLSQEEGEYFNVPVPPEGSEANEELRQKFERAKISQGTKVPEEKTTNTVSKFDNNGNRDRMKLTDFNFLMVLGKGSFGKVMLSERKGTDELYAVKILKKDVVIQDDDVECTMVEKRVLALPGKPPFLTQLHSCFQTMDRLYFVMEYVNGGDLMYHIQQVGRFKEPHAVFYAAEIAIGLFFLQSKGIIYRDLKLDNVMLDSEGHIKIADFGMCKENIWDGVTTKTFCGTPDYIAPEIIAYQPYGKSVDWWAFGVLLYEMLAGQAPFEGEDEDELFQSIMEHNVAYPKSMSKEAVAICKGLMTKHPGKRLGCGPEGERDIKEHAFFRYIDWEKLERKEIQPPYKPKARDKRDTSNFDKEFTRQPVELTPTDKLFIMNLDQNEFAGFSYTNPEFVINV
Test [7] has the same target. As to conditions: at 1 µM.
Test [8] addresses T2, Serine/threonine-protein kinase D1 (Homo sapiens) (UniProt Q15139).
T2 sequence (whole entry): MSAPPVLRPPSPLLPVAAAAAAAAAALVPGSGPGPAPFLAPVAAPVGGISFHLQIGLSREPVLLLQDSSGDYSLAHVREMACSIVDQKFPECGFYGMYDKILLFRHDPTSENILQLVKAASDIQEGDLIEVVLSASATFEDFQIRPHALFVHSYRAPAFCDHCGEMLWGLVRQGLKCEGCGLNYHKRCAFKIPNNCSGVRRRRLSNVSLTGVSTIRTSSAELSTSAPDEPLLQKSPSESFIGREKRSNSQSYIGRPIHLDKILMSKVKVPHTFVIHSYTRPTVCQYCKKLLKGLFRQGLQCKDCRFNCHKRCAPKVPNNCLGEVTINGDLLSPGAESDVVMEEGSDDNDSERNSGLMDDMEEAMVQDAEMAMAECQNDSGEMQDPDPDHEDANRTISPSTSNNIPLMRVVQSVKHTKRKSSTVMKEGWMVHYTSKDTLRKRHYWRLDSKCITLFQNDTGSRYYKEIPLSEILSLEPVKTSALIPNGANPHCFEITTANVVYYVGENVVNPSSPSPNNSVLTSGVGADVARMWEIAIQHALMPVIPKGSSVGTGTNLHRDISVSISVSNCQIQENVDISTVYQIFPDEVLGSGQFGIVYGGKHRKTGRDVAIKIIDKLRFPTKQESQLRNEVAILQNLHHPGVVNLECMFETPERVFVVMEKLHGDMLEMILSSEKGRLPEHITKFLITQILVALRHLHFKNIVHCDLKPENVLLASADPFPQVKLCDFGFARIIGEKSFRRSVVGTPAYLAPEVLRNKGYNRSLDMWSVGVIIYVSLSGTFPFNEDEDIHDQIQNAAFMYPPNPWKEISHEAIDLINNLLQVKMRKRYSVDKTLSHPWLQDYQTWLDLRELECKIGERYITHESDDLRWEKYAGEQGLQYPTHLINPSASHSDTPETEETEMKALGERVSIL
As to conditions: at 0.1 µM.

The target in test [9] is T2, Serine/threonine-protein kinase D1 (Homo sapiens). As to conditions: at 1 µM.
Test [10] has as its target T3, Serine/threonine-protein kinase D2 (Homo sapiens) (UniProt Q9BZL6).
T3 sequence (whole entry): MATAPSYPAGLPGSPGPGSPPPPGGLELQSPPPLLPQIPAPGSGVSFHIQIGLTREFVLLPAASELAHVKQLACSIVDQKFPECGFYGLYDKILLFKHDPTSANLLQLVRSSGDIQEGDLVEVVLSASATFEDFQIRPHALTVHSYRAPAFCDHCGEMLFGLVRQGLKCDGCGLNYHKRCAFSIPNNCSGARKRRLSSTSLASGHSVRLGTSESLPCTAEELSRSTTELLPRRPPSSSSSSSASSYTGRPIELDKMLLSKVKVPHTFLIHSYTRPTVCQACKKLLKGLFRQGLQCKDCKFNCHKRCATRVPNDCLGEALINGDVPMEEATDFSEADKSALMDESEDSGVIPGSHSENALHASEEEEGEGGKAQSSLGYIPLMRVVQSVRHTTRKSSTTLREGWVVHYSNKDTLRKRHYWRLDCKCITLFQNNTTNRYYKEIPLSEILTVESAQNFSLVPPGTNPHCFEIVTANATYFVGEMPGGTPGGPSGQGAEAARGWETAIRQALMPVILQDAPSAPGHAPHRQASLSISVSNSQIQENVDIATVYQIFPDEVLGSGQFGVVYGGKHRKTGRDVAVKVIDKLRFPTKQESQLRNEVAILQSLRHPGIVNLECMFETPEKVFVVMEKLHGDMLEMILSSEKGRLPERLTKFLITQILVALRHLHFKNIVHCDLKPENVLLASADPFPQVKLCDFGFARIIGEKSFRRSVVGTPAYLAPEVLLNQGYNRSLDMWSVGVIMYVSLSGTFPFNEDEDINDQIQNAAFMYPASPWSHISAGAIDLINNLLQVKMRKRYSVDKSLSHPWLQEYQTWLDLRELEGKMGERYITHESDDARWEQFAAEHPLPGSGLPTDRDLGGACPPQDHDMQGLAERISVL
As to conditions: at 0.1 µM.

The target of test [11] is T3, Serine/threonine-protein kinase D2 (Homo sapiens). As to conditions: at 1 µM.
In test [12] the target is T4, Serine/threonine-protein kinase D3 (Homo sapiens) (UniProt O94806).
T4 sequence (whole entry): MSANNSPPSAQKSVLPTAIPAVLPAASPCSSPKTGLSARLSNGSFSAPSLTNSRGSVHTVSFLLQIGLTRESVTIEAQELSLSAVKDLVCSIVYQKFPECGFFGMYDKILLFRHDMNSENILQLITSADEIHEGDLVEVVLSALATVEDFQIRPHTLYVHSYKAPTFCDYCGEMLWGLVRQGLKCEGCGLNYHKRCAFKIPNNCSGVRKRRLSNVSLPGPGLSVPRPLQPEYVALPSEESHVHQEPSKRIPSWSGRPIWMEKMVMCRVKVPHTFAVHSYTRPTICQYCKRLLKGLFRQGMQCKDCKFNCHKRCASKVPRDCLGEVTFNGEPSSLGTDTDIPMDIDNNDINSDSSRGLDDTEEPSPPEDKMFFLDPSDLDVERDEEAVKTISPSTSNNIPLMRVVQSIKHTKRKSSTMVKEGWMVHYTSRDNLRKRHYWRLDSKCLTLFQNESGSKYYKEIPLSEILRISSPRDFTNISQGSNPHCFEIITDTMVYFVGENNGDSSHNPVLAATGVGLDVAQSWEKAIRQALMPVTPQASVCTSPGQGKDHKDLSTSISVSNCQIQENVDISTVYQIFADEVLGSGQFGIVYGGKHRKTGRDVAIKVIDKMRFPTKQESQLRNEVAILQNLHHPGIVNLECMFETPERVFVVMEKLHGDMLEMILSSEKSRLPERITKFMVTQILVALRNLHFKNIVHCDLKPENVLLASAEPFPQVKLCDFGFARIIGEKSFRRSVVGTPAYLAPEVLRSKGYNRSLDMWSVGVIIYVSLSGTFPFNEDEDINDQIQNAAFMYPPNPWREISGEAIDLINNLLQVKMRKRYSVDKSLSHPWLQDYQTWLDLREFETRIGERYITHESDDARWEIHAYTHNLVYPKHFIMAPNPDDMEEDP
As to conditions: at 0.1 µM.

The target of test [13] is T4, Serine/threonine-protein kinase D3 (Homo sapiens). As to conditions: at 1 µM.
The target in test [14] is T5, cGMP-dependent protein kinase 1 (Homo sapiens) (UniProt Q13976).
T5 sequence (whole entry): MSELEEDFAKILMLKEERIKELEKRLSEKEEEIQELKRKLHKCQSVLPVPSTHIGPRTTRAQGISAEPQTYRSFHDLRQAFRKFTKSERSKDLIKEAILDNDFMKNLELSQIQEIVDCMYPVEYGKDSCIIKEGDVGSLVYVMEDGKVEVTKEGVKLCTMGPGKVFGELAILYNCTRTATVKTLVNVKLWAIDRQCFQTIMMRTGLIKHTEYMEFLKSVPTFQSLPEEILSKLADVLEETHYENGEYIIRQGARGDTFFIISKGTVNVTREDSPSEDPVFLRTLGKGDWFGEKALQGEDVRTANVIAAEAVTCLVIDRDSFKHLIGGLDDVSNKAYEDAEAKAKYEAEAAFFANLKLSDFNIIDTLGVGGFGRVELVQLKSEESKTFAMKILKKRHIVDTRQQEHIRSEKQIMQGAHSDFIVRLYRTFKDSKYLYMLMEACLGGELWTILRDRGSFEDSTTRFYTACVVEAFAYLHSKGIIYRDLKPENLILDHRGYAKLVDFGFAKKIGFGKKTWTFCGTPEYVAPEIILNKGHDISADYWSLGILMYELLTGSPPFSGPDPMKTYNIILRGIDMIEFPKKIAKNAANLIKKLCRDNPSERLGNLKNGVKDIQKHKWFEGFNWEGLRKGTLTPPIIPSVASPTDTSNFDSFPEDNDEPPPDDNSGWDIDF
As to conditions: at 0.1 µM.

Test [15] has as its target T5, cGMP-dependent protein kinase 1 (Homo sapiens). As to conditions: at 1 µM.
Test [16] has as its target T6, cGMP-dependent protein kinase 2 (Homo sapiens) (UniProt Q13237).
T6 sequence (whole entry): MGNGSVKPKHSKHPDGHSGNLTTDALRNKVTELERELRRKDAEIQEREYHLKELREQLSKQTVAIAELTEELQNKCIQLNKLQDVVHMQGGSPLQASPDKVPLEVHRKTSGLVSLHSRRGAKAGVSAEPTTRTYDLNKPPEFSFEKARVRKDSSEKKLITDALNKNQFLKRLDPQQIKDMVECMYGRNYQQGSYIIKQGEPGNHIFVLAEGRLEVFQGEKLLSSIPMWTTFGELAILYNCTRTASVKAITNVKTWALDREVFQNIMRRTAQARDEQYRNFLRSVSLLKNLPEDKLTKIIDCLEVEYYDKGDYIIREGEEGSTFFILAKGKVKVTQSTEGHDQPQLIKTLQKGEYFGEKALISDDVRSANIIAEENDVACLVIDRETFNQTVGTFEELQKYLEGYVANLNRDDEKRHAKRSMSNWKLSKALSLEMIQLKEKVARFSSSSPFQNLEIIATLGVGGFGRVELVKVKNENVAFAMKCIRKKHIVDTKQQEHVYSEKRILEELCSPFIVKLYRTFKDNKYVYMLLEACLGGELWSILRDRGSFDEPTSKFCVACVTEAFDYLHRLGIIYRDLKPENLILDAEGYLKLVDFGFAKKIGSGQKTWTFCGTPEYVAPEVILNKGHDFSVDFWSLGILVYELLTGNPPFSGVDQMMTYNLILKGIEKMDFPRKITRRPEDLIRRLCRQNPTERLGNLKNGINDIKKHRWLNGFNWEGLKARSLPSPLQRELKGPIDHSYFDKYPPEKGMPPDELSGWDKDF
As to conditions: at 0.1 µM.

Test [17] addresses T6, cGMP-dependent protein kinase 2 (Homo sapiens). As to conditions: at 1 µM.
The target of test [18] is T7, cAMP-dependent protein kinase catalytic subunit PRKX (Homo sapiens) (UniProt P51817).
T7 sequence (whole entry): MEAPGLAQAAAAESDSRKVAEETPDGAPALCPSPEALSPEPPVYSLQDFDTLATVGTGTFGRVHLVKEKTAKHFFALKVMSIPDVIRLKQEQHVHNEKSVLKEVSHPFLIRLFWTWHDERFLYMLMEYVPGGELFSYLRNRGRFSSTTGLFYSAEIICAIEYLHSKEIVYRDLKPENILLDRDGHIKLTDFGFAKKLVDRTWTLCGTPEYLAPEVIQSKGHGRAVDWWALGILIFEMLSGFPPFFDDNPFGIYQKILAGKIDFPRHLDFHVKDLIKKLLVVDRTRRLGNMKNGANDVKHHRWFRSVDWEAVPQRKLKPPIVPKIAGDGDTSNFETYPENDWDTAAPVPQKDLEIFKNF
As to conditions: at 0.1 µM.

Test [19] deals with T7, cAMP-dependent protein kinase catalytic subunit PRKX (Homo sapiens). As to conditions: at 1 µM.
The target in test [20] is Rho-associated protein kinase 1 (Homo sapiens) (UniProt Q13464). As to conditions: at 0.1 µM.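 Note: values are mean percent inhibition of ROCK1.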
Chain of Rho-associated protein kinase 1 (Homo sapiens) (Q13464 2-1354 limits assumed): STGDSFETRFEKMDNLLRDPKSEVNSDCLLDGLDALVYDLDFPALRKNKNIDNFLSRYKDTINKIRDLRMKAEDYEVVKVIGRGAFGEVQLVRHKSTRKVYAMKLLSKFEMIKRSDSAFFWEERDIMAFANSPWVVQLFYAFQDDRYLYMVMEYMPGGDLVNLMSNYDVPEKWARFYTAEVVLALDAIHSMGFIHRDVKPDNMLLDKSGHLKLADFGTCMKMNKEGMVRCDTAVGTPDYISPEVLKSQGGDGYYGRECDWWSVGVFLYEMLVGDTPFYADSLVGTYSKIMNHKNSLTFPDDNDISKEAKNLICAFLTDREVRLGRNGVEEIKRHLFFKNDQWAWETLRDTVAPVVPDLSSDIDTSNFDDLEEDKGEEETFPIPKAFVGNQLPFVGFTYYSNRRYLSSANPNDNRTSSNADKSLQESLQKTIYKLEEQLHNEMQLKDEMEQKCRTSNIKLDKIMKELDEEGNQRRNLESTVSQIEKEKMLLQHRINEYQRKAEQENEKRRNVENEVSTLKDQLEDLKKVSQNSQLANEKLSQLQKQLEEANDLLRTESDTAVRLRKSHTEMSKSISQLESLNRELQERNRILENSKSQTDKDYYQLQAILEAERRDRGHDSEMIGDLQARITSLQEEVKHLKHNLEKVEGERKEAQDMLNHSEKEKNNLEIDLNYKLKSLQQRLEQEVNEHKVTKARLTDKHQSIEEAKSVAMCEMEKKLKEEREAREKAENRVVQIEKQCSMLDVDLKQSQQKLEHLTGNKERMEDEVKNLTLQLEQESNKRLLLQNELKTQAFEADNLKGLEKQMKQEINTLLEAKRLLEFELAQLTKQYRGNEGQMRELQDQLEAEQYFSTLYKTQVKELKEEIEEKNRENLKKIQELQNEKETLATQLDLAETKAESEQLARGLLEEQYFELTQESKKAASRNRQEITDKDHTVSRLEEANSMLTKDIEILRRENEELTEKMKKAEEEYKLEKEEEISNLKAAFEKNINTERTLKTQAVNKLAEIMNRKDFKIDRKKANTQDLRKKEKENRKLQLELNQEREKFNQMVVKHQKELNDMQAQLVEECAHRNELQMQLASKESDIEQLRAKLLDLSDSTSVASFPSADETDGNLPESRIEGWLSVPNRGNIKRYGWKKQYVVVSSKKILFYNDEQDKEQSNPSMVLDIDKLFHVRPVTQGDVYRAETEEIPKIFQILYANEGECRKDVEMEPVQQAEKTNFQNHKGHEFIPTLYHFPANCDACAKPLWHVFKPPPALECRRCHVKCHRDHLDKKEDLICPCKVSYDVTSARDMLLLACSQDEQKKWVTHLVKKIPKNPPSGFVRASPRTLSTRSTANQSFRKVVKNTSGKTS

As a reminder, the inhibition is the relative decrease from the control value, in per cent. `O=C(Nc1ccc(Oc2ccc3[nH]c(NC(=O)c4ccccc4)nc3c2)cc1)Nc1cc(C(F)(F)F)ccc1F`: the inhibition in [1] was 3.66%; in test [2], 1.82%; in test [3], 0.93%; in [4] it was 1.79%; in [5], 2.18%; in test [6] it was 1.51%. The inhibition in [7] is 4.95%; in test [8], 2.05%; in test [9], 3.41%; in test [10], 3.12%; in [11], 4.25%; in [12], 3.06%. Further, the inhibition worked out at 3.63% in test [13]; 2.01% in [14]; 3.65% in [15]; 1.4% in test [16]; 2.23% in [17]; 1.55% in test [18]. Also, the inhibition in [19] was 1.09%; in test [20], 0.24%.

Turning to `c1ccc(-c2n[nH]cc2-c2ccnc(-c3ccc(OCCN4CCOCC4)cc3)c2)nc1`, the inhibition in test [1] is 4%; in test [2], 3.68%; in test [3], 4.56%; in test [4] it was 0.5%; in test [5], -0.12%; in [6] it was 3.96%. For the same compound, the inhibition in test [7] turned out to be 3.92%; in test [8], 10.3%; in [9], 66.3%; in test [10], 16.2%; in test [11] it was 80.7%; in [12], 5.97%. The inhibition in [13] amounted to 57.5%; in [14], 3.53%; in [15], 4.78%; in [16], 4.17%; in test [17] it was 3.32%; in test [18] it was 4.09%. Also, the inhibition stood at 2.55% in test [19] and 1.08% in test [20].
